8 compounds from PubChem BioAssay (EPA / NIEHS) can be followed below.

Several values for one entry are separate records, joined by “and”; a condition that tells them apart may be missing. Equal values may be shown once. Results filed as inconclusive are left out. The source holds several records for some structures; these can differ, active in one and inactive in another. Activity calls are given as the source filed them. Rule for the calls, unless noted: active = hit-call score of the fitted dose curve at least 0.9, where 1 is the maximum; inconclusive = response in the unintended direction; inactive = score below 0.9.

Assay [1] deals with mouse Estrogen Receptor alpha (Era), Esr1 (gene 13982) (UniProt P19785). Nature of the assay: NVS_NR_mERa: NovaScreen (NVS) Nuclear Receptor Binding Assay for mouse Estrogen Receptor alpha (Era) (AID 2283378).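 Note: hit means loss of bound radioligand signal relative to DMSO.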 In short, it runs like this: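 Extracted mouse Era incubated with tritiated or iodinated radioligand plus test chemical, 18 h. Bound fraction separated on filters, counted by scintillation. DMSO = negative control/baseline; duplicate single-point at 25 uM, then concentration-response follow-up.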
mouse Estrogen Receptor alpha (Era), Esr1 (gene 13982), sequence (P19785 whole entry, looked up): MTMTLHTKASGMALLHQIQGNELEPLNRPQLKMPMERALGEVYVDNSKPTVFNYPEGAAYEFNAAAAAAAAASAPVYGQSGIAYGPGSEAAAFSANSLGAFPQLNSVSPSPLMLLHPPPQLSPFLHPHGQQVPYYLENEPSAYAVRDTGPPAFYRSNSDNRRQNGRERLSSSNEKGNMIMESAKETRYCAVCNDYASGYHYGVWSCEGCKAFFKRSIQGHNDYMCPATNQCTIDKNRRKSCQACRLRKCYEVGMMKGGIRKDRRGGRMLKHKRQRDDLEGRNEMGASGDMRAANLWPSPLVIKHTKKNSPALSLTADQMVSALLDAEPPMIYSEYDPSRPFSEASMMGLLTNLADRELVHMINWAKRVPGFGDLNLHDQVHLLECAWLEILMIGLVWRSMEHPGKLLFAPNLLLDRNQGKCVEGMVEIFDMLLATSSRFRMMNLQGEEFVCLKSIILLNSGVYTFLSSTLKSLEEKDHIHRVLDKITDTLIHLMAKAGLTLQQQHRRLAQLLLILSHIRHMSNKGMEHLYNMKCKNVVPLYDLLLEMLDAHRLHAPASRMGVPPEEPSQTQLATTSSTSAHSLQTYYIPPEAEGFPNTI

The target of assay [2] is Estrogen receptor beta (Homo sapiens) (UniProt Q92731). Description: OT_ER_ERbERb_1440: Odyssey Thera (OT) 24-hour HEK293T Protein-Complementation Assay for Estrogen Receptor-beta/-beta Homodimer (AID 2283380).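 Note: scored as signal increase over DMSO baseline for both agonists and antagonists.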 In short, it runs like this: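 HEK293T cells stably expressing ER beta LBD (aa 310-547) homodimer fragment-complementation reporter, dosed 24 h. Cells formaldehyde-fixed, Draq5-stained; gain in nuclear (agonist) or nuclear plus cytoplasmic (antagonist) fluorescence versus DMSO read by laser scanning cytometry.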
Estrogen receptor beta (Homo sapiens), sequence (Q92731 whole entry, looked up, the tested form may be a part): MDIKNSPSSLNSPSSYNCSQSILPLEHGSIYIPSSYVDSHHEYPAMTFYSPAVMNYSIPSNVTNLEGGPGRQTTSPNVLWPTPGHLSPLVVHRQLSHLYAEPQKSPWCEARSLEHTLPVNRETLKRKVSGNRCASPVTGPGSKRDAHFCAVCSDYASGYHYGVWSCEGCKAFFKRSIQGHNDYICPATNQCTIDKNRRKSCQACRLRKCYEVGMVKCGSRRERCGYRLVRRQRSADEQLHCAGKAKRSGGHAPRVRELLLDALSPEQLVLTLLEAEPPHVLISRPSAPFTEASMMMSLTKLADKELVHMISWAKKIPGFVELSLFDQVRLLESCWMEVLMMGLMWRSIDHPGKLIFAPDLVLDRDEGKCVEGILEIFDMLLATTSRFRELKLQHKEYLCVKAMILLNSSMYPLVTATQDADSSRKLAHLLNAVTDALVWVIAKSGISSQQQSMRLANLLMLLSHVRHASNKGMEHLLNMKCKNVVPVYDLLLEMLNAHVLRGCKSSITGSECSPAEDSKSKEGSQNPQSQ

Assay [3] deals with Estrogen receptor (Homo sapiens) (UniProt P03372). Nature of the assay: OT_ERa_GFPERaERE_0480: Odyssey Thera (OT) 8-hour HeLa Transcription Induction Assay for Estrogen Receptor (AID 2283381; active = hit-call score of the fitted dose curve at least 0.9, where 1 is the maximum; inactive = score below 0.9). The method, boiled down:
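Fluorescent reporter signal, imaged by microscopy and scored with image-analysis algorithms, was taken 8 h after chemical dosing of HeLa cells; activity was fitted upward relative to DMSO.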

For assay [4] the target is unchanged. Description: OT_ERa_GFPERaERE_0120: Odyssey Thera (OT) 2-hour HeLa Transcription Induction Assay for Estrogen Receptor (AID 2283382). In short, it runs like this: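 HeLa, 384-well, 2 h chemical exposure; GFP reporter induction (ERE), fluorescence microscopy; high content image analysis; positive fitting direction vs DMSO.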
Assay [5] addresses Bile acid receptor (Homo sapiens) (UniProt Q96RI1). Nature of the assay: OT_FXR_FXRSRC1_0480: Odyssey Thera (OT) 8-hour HEK293T Protein-Complementation Assay for Farnesoid X receptor/SRC-1 Co-activator (AID 2283383). In short, it runs like this:
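Human kidney HEK293T cells carried FXR/SRC-1 fragment-complementation constructs. Compounds were added and incubated 8 h. Reporter reassembly upon receptor–co-activator interaction was then quantified by fluorescence, with curves fitted in the positive direction relative to DMSO.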

Assay [6] has the same target. Nature of the assay: OT_FXR_FXRSRC1_1440: Odyssey Thera (OT) 24-hour HEK293T Protein-Complementation Assay for Farnesoid X receptor/SRC-1 Co-activator (AID 2283384). In short, it runs like this:
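Compounds are applied to human kidney HEK293T cells expressing bait and prey fused to reporter protein fragments; after 24 h, reconstituted reporter fluorescence is measured. Activity is fitted as signal gain over DMSO.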

Assay [7] deals with Retinoic acid receptor RXR-alpha (Homo sapiens) (UniProt P19793). Description: OT_NURR1_NURR1RXRa_0480: Odyssey Thera (OT) 8-hour HEK293T Protein Complementation Assay for Nurr1/retinoid X receptor (RXR) (AID 2283385). The method, boiled down: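 8 h compound exposure, HEK293T; Nurr1/RXRα fragment complementation; fluorescence intensity; positive fitting direction vs DMSO baseline.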
Retinoic acid receptor RXR-alpha (Homo sapiens), sequence (P19793 whole entry, looked up, the tested form may be a part): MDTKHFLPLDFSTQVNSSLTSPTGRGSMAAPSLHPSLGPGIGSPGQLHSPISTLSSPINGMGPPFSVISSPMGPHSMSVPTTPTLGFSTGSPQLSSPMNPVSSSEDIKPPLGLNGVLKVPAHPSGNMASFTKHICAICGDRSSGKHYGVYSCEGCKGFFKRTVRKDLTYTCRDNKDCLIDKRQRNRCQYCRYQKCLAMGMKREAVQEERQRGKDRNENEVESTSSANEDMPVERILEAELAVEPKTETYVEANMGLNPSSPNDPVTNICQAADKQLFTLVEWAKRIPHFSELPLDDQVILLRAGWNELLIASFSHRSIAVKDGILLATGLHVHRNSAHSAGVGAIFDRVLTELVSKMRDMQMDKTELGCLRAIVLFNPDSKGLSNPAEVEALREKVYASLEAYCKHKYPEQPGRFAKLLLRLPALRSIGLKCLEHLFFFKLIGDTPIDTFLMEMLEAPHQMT

For assay [8] the target is unchanged. Description: OT_NURR1_NURR1RXRa_1440: Odyssey Thera (OT) 24-hour HEK293T Protein Complementation Assay for Nurr1/retinoid X receptor (RXR) (AID 2283386). In short, it runs like this: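 Interaction of Nurr1 with RXRα brings fused reporter fragments together in human HEK293T cells, restoring a functional reporter. Fluorescence intensity is measured 24 h after chemical treatment, and values are analysed in the positive direction against DMSO.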

Assay [9] addresses Peroxisome proliferator-activated receptor gamma (Homo sapiens) (UniProt P37231). Description: OT_PPARg_PPARgSRC1_0480: Odyssey Thera (OT) 8-hour Protein-Complementation Assay for Peroxisome Proliferator-activated Receptor Gamma / SRC-1 Co-activator (AID 2283387).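 Note: nuclear to cytoplasmic split Venus YFP fluorescence ratio reporting PPARg SRC-1 interaction.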 In short, it runs like this: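 Protein-fragment complementation in HEK293T: Venus YFP halves (residues 1-158, 159-239, mutated to IFP1/IFP2) fused to PPARg/SRC-1. 8 h exposure; N/C ratio at 488 nm; DMSO negative control.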

Assay [10] shares this target. Description: OT_PPARg_PPARgSRC1_1440: Odyssey Thera (OT) 24-hour Protein-Complementation Assay for Peroxisome Proliferator-activated Receptor Gamma/ SRC-1 Co-activator (AID 2283388).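 Note: nuclear to cytoplasmic ratio of reconstituted Venus YFP fluorescence in fixed imaged cells.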 The method, boiled down: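 Protein-fragment complementation between PPARg and coactivator SRC-1 was measured by fluorescence imaging in transiently transfected HEK293T cells after 24 h treatment. Signal was quantified as N/C ratio in the 488 nm channel, with DMSO as negative control.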

Assay [11] addresses Agonist Androgen Response Element (ARE), AR (gene 367) (UniProt P10275). Description: OT_AR_ARELUC_AG_1440: Odyssey Thera (OT) 24-hour CHO-K1 Luciferase Assay for Agonist Androgen Response Element (ARE) (AID 2283379). The method, boiled down: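 CHO-K1 cells carrying an ARE-driven luciferase reporter were exposed to compounds for 24 h. Luminescence was then read after adding a D-luciferin/ATP mix, and activity was scored as a gain in signal over DMSO vehicle.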

Assay [12] in a line: CEETOX_H295R_11DCORT: CeeTox H295R High-throughput Steroidogenesis Assay for 11-Deoxycortisol (11DCORT) (AID 2283432; active = hit-call score of the fitted dose curve at least 0.9, where 1 is the maximum; inactive = score below 0.9;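 for AC50: human adrenal H295R cells prestimulated with 10 µM forskolin for 48 h; 11-deoxycortisol secreted into the medium measured by LC-MS/MS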). The settings on record: actives raise or lower the signal. The method, boiled down:
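Adrenal carcinoma line H295R, run per OECD 456 with minor changes, was forskolin-stimulated (10 uM, 48 h) before a 48 h chemical exposure at 0.1% DMSO. Secreted 11-deoxycortisol was quantified by HPLC-MS/MS.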

A short description of assay [13]: CEETOX_H295R_OHPREG: CeeTox H295R High-throughput Steroidogenesis Assay for OH-Pregnenolone (OHPREG) (AID 2283434; active = hit-call score of the fitted dose curve at least 0.9, where 1 is the maximum; inactive = score below 0.9). To be noted: actives raise or lower the signal. In short, it runs like this:
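H295R cells pre-stimulated 48 h with 10 uM forskolin, then exposed 48 h to chemical in 0.1% DMSO. 17alpha-hydroxypregnenolone in medium quantified by MTBE extraction and HPLC-MS/MS; bidirectional fit versus DMSO, viability checked by MTT.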

Bile acid receptor (Homo sapiens), sequence (Q96RI1 whole entry, looked up, the tested form may be a part): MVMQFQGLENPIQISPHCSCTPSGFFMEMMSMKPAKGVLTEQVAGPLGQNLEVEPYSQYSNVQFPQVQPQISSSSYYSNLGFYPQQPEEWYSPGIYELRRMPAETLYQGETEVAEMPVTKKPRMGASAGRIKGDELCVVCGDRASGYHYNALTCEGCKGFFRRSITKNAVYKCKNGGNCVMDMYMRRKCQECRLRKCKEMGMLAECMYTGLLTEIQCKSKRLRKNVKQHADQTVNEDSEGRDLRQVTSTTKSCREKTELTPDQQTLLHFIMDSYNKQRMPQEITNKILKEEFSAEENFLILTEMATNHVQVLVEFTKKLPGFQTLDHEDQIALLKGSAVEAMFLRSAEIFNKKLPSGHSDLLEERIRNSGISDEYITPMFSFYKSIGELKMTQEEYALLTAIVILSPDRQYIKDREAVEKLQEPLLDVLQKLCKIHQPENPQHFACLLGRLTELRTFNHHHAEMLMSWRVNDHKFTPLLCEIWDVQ
Estrogen receptor (Homo sapiens), sequence (P03372 whole entry, looked up): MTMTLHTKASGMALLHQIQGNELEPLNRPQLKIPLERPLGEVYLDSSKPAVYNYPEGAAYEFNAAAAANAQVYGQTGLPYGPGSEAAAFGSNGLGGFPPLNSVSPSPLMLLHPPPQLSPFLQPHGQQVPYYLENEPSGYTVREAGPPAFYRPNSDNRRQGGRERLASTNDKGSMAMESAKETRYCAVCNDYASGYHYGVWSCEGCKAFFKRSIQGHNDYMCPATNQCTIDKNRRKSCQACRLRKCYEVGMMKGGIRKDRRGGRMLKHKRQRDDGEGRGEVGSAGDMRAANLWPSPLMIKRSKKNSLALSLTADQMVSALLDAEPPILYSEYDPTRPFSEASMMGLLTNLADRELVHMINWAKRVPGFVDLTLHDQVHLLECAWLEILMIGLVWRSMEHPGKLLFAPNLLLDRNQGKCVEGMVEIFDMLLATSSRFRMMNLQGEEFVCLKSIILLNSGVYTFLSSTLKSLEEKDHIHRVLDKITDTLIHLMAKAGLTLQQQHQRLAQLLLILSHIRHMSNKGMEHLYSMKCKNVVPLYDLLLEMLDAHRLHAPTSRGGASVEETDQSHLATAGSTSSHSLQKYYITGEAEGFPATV
Peroxisome proliferator-activated receptor gamma (Homo sapiens), sequence (P37231 whole entry, looked up, the tested form may be a part): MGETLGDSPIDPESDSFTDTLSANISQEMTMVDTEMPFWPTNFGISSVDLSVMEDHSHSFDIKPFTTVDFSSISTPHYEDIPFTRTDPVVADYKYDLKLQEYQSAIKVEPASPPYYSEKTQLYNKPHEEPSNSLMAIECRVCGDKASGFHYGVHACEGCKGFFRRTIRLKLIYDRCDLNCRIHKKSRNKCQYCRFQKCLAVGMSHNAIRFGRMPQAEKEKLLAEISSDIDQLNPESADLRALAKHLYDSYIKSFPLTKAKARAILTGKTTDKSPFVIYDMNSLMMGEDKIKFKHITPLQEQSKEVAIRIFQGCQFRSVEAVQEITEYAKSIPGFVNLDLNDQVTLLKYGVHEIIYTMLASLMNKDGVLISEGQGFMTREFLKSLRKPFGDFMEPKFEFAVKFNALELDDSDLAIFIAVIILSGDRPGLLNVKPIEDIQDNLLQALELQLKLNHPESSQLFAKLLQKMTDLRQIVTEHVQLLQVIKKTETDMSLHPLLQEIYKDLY
Agonist Androgen Response Element (ARE), AR (gene 367), sequence (P10275 whole entry, looked up): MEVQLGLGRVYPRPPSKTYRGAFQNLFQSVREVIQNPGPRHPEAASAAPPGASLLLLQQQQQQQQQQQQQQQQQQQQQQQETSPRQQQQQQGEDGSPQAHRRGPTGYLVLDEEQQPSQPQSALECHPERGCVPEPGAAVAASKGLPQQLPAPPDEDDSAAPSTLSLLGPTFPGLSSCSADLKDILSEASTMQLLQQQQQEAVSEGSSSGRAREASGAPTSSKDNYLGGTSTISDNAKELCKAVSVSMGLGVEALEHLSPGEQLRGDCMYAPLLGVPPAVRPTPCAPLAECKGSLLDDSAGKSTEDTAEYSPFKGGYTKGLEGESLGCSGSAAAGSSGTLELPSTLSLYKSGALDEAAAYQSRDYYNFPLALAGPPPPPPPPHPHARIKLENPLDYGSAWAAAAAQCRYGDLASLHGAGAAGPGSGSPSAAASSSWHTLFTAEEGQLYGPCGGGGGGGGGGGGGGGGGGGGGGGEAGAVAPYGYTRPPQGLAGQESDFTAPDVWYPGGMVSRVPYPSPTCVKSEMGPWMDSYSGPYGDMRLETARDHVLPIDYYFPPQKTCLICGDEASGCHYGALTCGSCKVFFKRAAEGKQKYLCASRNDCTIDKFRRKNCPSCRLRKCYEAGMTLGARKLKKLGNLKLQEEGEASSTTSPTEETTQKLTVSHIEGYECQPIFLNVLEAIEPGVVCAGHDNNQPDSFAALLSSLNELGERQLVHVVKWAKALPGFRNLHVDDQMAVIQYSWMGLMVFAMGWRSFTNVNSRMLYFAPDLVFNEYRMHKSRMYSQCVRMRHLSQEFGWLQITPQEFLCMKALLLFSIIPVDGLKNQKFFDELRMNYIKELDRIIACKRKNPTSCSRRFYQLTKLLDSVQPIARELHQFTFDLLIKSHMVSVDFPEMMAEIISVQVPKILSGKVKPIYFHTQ

In general, AC50 refers to the concentration giving half of the maximal activity seen. As to `CCCCCCCCCCCCN1CCCC1=O`, the compound was called inactive in assay [1], in assay [2], in assay [3], in assay [4], in assay [9] and in assay [10]. Besides, the AC50 is 11.6 µM (active) in assay [5], 11.2 µM (active) in [6], 12.4 µM (active) in assay [7] and 11.7 µM (active) in assay [8].
For `N#C[C@@H]1CC(F)(F)CN1C(=O)CNC1CC2CCC(C1)N2c1ncccn1` (stereo not given in full), the compound was called inactive in [11], in assay [2], in assay [4], in assay [6], in assay [7] and in assay [8]. Besides, the compound was classed as inactive in assay [9] and in assay [10].
Consider `OCCC(F)(F)C(F)(F)C(F)(F)C(F)(F)C(F)(F)C(F)(F)F`, for which the call in assay [2], in assay [5], in assay [6], in assay [7], in assay [8] and in assay [9] was inactive. Also, the outcome in [10] was inactive. In assay [4], the AC50 was 11.6 µM (active).
As for `COC(=O)CCCCC(=O)OC`, the compound was called inactive in [4], in assay [6], in [7], in assay [8], in assay [9] and in [10]. Further, the call in assay [12] and in assay [13] was inactive.
As for `C=C(C)C(=O)OCCC(F)(F)C(F)(F)C(F)(F)C(F)(F)C(F)(F)C(F)(F)F`, the outcome in [1], in [2], in assay [5], in assay [6], in [7] and in assay [8] was inactive. Further, the call in assay [9] and in [10] was inactive. Besides, the AC50 in [4] was 12.5 µM (active).
As to `CCCCC(CC)COC(=O)CCCCC(=O)OCC(CC)CCCC` (stereo not given), the result in assay [2], in assay [3], in assay [4], in assay [5], in [6] and in [7] was inactive. The compound was classed as inactive in assay [9] and in assay [10].
In the case of `OC1CCC(C2CCCCC2)CC1` (stereo not given), the outcome in assay [1], in [2], in assay [3], in assay [4], in assay [5] and in [6] was inactive. Besides, the compound was classed as inactive in assay [7], in assay [8], in assay [9], in assay [10] and in [12]. Besides, the AC50 in assay [2] was 57.8 µM (active) and 49.5 µM (active) and 59.4 µM (active); in [5], 55.7 µM (active) and 35.6 µM (active) and 50 µM (active).
As to `c1ccc2c(c1)ccc1ccccc12`, the call in assay [11], in [3], in assay [4], in [5], in assay [6] and in assay [7] was inactive. Further, the compound was classed as inactive in assay [8], in [9] and in assay [10]. Also, the figures for the AC50 in assay [12] and in assay [13] were 55.9 µM (active) and 27.2 µM (active), respectively.
